# PLCg1 inh: blocks human PLC-gamma1 enzyme activity. 370,000 tested, 0.84% active. inhibition, % at 12.2 µM. purified PLC-gamma1, fluorogenic substrate, fluorescence. P19174. AID 720700; in the data active means inhibition above about 9.5%
# Target sequence (P19174 whole entry, looked up): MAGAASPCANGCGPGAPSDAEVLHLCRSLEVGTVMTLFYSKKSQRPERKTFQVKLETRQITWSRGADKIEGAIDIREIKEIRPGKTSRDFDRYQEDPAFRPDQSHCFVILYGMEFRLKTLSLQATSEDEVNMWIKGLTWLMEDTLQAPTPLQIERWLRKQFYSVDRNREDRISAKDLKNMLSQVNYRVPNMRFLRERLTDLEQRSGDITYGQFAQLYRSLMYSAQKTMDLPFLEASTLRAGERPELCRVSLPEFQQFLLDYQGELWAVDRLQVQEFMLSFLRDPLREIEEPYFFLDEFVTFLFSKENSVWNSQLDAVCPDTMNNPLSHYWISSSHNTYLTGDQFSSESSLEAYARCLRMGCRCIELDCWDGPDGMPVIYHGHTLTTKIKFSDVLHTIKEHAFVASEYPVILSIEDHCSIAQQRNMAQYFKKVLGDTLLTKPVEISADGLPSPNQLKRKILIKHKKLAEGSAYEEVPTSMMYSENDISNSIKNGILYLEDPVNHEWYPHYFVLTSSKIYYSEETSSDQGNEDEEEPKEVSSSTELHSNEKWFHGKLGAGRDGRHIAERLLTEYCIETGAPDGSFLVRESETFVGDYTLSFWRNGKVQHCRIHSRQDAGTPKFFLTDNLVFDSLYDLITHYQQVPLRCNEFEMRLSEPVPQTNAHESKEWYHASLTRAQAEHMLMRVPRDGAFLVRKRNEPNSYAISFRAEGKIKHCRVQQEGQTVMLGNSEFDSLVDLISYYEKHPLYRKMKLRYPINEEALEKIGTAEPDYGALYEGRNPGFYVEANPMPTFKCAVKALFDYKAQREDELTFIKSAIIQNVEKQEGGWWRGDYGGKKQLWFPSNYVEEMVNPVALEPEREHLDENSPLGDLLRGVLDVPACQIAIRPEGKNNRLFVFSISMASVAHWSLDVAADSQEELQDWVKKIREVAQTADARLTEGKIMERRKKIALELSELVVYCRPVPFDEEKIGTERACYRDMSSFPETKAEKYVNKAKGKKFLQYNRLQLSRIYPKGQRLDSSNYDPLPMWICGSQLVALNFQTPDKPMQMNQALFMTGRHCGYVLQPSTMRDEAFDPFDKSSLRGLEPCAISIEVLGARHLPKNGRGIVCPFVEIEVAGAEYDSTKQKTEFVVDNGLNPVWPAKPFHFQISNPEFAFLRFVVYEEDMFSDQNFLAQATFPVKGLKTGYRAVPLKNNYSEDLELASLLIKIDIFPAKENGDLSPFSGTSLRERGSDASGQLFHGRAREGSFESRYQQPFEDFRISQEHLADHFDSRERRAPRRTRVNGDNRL
# MBD2 DNA inh: inhibitors of human MBD2 binding to methylated oligonucleotide. Q9UBB5. TR-FRET. inhibition, % at 4.4 µM. 370,000 tested, 0.31% active; in the data active means inhibition above about 13%
# LEDGF integ inh: blocks HIV-1 LEDGF/p75-dependent DNA integration | 370,000 tested, 0.64% active | TR-FRET IN-LEDGF/p75 DNA integration, Eu/Cy5 | AID 743269 | inhibition, % at 3.7 µM;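 active means inhibition above the screen-wide mean plus 3 SD, cut at about 13% in these data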;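 further: signal is the Cy5 over europium emission ratio at 671 and 618 nm; 0% = plate median of compound wells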
# PLC-beta3 inh: inhibitors of human phospholipase C beta3; 370,000 tested, 0.18% active; inhibition, % at 12.2 µM; Purified PLC-beta3, fluorogenic substrate, fluorescence; Q01970; AID 720704; in the data active means inhibition above about 11%;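 further: 0% = median of compound wells on plate and 100% = full blocker control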
# UHRF1 MBD2 ctr: UHRF1 methyl-DNA binding inhibition | 370,000 tested, 0.75% active | Q96T88 | inhibition, % at 4.4 µM | AID 687016 | UHRF1 binding to methylated oligo, TR-FRET;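 further: UHRF1 SRA domain binding a hemimethylated CpG hairpin DNA probe; 0% = median of test compound wells and 100% = reference inhibitor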
# UHRF1 DNA bind: UHRF1 methyl-oligo binding inhibition as MBD2 counter-screen; inhibition, % at 4.4 µM; AID 720530; shares compounds with MBD2 DNA inh; 1,000 tested, 25% active; UHRF1 binding to methylated oligonucleotide, TR-FRET;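 further: UHRF1 SRA domain binding a labeled hemimethylated CpG hairpin DNA; 0% = vehicle only and 100% = reference inhibitor with vehicle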
# MBD2 DBD conf: confirmation of human MBD2-DBD methylated oligonucleotide binding inhibitors | shares compounds with MBD2 DNA inh | TR-FRET MBD2-DBD binding to methylated oligonucleotide | inhibition, % at 4.4 µM | 1,000 tested, 26% active | AID 720531; in the data active means inhibition above about 14%
# Starred values were filed as active, the others as inactive; i = inactive; / = no result shown. An excerpt weighted towards active compounds, which were near 2.4% of everything screened. Unless noted, no stated cut-off is given here; in the data, active means inhibition above about 21%; inactive means the rest.
SMILES,PLCg1 inh,MBD2 DNA inh,LEDGF integ inh,PLC-beta3 inh,UHRF1 MBD2 ctr,UHRF1 DNA bind,MBD2 DBD conf
Cc1ccc2nc(-c3ccco3)c(Cc3ccccc3)n2c1,-42.3,-5.3,-1.6,-67.0,7.4,/,/
CC(C)(C)c1ccc(-c2nnc(SCC(=O)c3ccc4ccccc4c3)n2-c2ccc(Cl)cc2)cc1,-1.8,-0.9,1.0,-2.9,-0.6,/,/
CCc1nc2c(OCc3cccc(OC)c3)cccn2c1N(C)C(=O)c1ccccc1F,-4.8,25.7*,-2.1,-5.4,-2.0,3.3,1.1
COC(=O)[C@H](C(C)C)N(CCc1cn(CC2CCCCC2)nn1)S(=O)(=O)c1ccccc1Br,2.5,-0.2,-4.3,-1.4,-0.7,/,/
COc1ccc(C(=O)NCC(=O)OCc2ccc(Br)cc2)cc1,0.6,-2.1,-0.3,-2.1,0.7,/,/
CCCCN(C)C(=O)CSc1nnc(-c2cccnc2)n1C1CCCCC1,-1.7,-5.8,-0.3,0.8,2.8,/,/
O=C(COC(=O)c1c2c(nc3ccccc13)/C(=C/c1ccco1)CC2)NC1CCCC1,-26.3,14.3*,39.4*,-38.9,45.0*,43.3*,31.9*
C[C@@H]1CCCCCCCCC(=O)OCCN1C(=O)OC(C)(C)C,1.2,-0.5,2.3,0.7,3.4,/,/
Cc1ccc(CN(C)C(=O)c2cccc(S(=O)(=O)N3CCc4ccccc43)c2)cc1,3.2,14.7*,-3.0,1.4,0.2,6.0,1.3
Cc1cccc2c(N=NC(=O)c3ccc(NS(=O)(=O)c4cccs4)cc3)c(O)[nH]c12,7.4,20.9*,-2.1,-8.7,0.2,3.7,3.2
COC(=O)c1cc(-c2cc(Cl)cc(Cl)c2)c(=O)n2c1CCC2,0.1,0.8,-0.9,-0.5,-0.6,/,/
CCN1C(=O)c2ccccc2S(=O)c2ccc(C(=O)N3CCN(C(=O)c4ccco4)CC3)cc21 (stereo not drawn),-0.5,-3.3,-3.6,-0.5,0.0,/,/
COC(=O)c1ccc(CSc2nc3c(c(=O)[nH]2)CCC3)cc1,1.5,14.5*,-1.6,-1.1,0.4,3.1,3.0
COc1ccccc1CCNC(=O)CSc1nc(=O)[nH]c2c1CCC2,3.5,23.1*,-2.8,-3.9,0.3,3.5,3.9
COc1ccc(S(=O)(=O)N(C)C[C@@H]2Oc3cc(C#CC4CCCCC4)ccc3S(=O)(=O)N([C@@H](C)CO)C[C@@H]2C)cc1,-4.0,17.4*,-6.3,-4.6,26.7*,12.0,7.7
O=C(Nc1c(-c2ccccc2)nc2ncccn12)C1CC1,i,1.6,1.8,i,0.2,/,/
O=C(O)c1ccccc1C(=O)Nc1ccc(S(=O)(=O)Nc2nccs2)cc1,3.3,19.0*,-3.4,-0.3,17.0,9.3,1.9
Cc1nc2sc(C(c3ccco3)N3CCN(c4ccccc4)CC3)c(O)n2n1 (stereo not drawn),-1.4,2.7,-1.8,-4.5,6.1,/,/
Cc1ccc(CN2CCCCC(NC(=O)c3ccc(COc4ccccc4)cc3)C2=O)cc1 (stereo not drawn),2.8,-1.1,1.6,2.1,1.8,/,/
CS(=O)(=O)N1CCC[C@]2(CC[C@H](CCC#N)O2)C1,1.6,0.1,0.6,-0.6,-1.1,/,/
CCOC(=O)c1c(C)oc2c1cc(O)c1ccccc12,-6.1,-1.7,-1.2,-7.7,4.9,/,/
CCC(=O)c1ccc(OCC(=O)NCc2ccccc2CN2CCCC2)cc1,-0.5,34.7*,4.9,-4.5,1.4,6.5,3.2
S=C(Nc1ccccc1)OC1CCC12CCC(c1ccccc1)CC2 (stereo not drawn),3.4,0.3,-3.9,-1.1,-0.2,/,/
C#CCCC(=O)O[C@H]1CCC[C@@]2(C(=O)N(Cc3ccccc3)c3ccccc32)[C@H]1NC(=O)CCc1ccccc1,5.7,-0.5,5.1,7.0,-2.2,/,/
O=C1CC(N2CCCC2)=NC(=O)N1c1ccc(Br)cc1,-7.0,-0.3,-4.1,-8.0,1.0,/,/
SMILES,PLCg1 inh,MBD2 DNA inh,LEDGF integ inh,PLC-beta3 inh,UHRF1 MBD2 ctr,UHRF1 DNA bind,MBD2 DBD conf
COc1cccc(C2CC=C(C(=O)O)CN2S(=O)(=O)c2ccc(C)cc2)c1 (stereo not drawn),-3.1,4.2,0.3,-1.5,-0.5,/,/
Nc1nc(SCC(=O)N2CCN(c3ccccc3)CC2)n[nH]1,1.9,-1.5,1.7,-4.1,3.9,/,/
CC(=O)Nc1sc2c(c1-c1nc3ccccc3s1)CCN(C(C)C)CC2,-267.4,21.8*,0.5,-356.9,2.8,6.7,26.5*
Cc1ccc2nc(-c3ccc(F)cc3)c(Cc3ccccc3C(F)(F)F)n2c1,-15.2,8.4,0.5,-14.9,21.8*,/,/
CN(CCOC(=O)c1cc2ccccc2o1)C1CN(Cc2cn(Cc3cccc(F)c3)nn2)S(=O)(=O)C1 (stereo not drawn),1.1,3.8,-0.2,-2.0,5.6,/,/
CCN(CC)C(=O)CC[C@H]1CC[C@]2(CCCN(CC3CC3)C2)O1,1.5,-3.6,-1.3,0.3,1.2,/,/
COc1nc(NCc2ccco2)nc(N2CCC(C)CC2)n1,1.7,-3.3,3.3,2.9,0.8,/,/
COc1cccc(CNC(=O)C2(C)Oc3ccccc3NC2=O)c1 (stereo not drawn),-1.3,60.8*,1.1,0.2,1.9,7.4,1.0
COC(=O)[C@]12C[C@H](CC(=O)N3CCCCC3)C(=O)N(CCc3ccc(OC)c(OC)c3)C1=C[C@H](COCc1ccccc1)O[C@@H]2C,2.1,-4.8,-0.5,2.2,-2.5,/,/
N#CCC[C@@H]1CC[C@]2(CCCN(S(=O)(=O)c3ccccc3)C2)O1,0.8,7.7,6.4,-2.9,1.9,/,/
N#CCSc1ncnc2sc3c(c12)CCC3,-10.3,14.2*,5.4,-14.2,23.6*,7.3,3.9
COc1ccccc1S(=O)(=O)N(C)C[C@H]1Oc2cc(C#CCC3CCCC3)ccc2S(=O)(=O)N([C@H](C)CO)C[C@H]1C,2.1,13.5*,5.0,-2.6,22.2*,10.4,8.8
COc1cc(OC)cc(-c2oc3cccnc3c2C#CCCO)c1,-99.3,20.8*,0.5,-139.1,2.2,1.7,0.3
CCCOCc1ccc(O)c2ncccc12,1.8,19.3*,-2.4,-5.3,-1.0,0.2,2.4
COc1cc(OC)c(-c2c3cc(O)c(=O)cc-3oc3cc(O)c(O)cc23)cc1OC,-340.0,15.2*,83.8*,-384.1,-3.5,-38.2,-10.4
Cc1ccc(CNC(=O)c2nnn(-c3cccc(C)c3)c2N)cc1,-1.4,14.5*,10.2,-0.7,27.8*,6.2,1.8
CC(=O)N1CCN(C(=O)CCn2nnc3ccccc32)CC1,0.1,-2.5,-1.8,-7.6,-0.7,/,/
O=C(CN1C(=O)NC2(CCCC2)C1=O)N1CCN(S(=O)(=O)c2ccc(Cl)cc2)CC1,4.1,1.9,4.4,2.5,1.3,/,/
O=C(CCCCCN1C(=O)C2C3C=CC(C3)C2C1=O)Nc1ccc(Cl)cc1 (stereo not drawn),2.8,-9.6,-0.9,1.0,-1.2,/,/
O=C(OCc1cn(Cc2cccc(F)c2)nn1)N1CCCCC1,-1.4,-1.1,-2.0,1.1,4.4,/,/
CCc1cccc(NC(=O)CNC(=O)N2CC(=O)Nc3ccccc32)c1,-0.5,13.8*,0.8,-5.2,0.1,4.2,2.6
CSC1=NSC2=NC(=O)/C(=C\c3coc4ccccc4c3=O)C(=N)N12,-294.5,-0.8,8.4,-373.6,-7.1,/,/
O=C(NC1CCCCN(Cc2ccc(Cl)cc2)C1=O)c1ccccn1 (stereo not drawn),2.2,-4.9,2.6,-1.3,-3.5,/,/
